Drawing on PubChem BioAssay AID652208 (Broad Institute, 2013), this text covers outcome for 38 compounds.

Structures are written as SMILES. Potency and affinity values are given separately. Active and inactive are the calls of the source.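 How the source made its calls: active means Loss of cell signal with fitted half-effect dose at or below twice the top valid tested dose; inconclusive means Poor fit, or flat fit from -70 to -30 percent; inactive means Half-effect above limit, rising signal, or flat within 30 percent.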

A short description of the assay: HEK293T cell cytotoxicity, dose response, cytotoxicity control for HIV Vif inhibitor project, cherry-picks (AID 652208). As to conditions: HEK293T viability, CellTiter-Glo luminescence, 24 h; series mostly up to 26 µM. Background: In ATP-based viability assays light output follows the ATP content of the culture.
`COc1ccc(CCNc2nnc(Sc3nnnn3-c3ccccc3)s2)cc1OC`: the call was inactive.

Regarding `CCC1=Nc2cc(C(=O)NCc3ccco3)ccc2Sc2ccc(C)cc21`, the call was inactive. Next, `O=C(NCc1ccc(OC(F)(F)F)cc1)c1cccc2c1C(=O)c1ccc(N3CCCCC3)cc1S2(=O)=O`: “inactive”; `Nc1nonc1-c1nc2ccccc2n1CC(=O)NC1CCCC1`: “inactive”. As to `COc1ccc(S(=O)(=O)Nc2cc3c(C(C)=O)c(C)oc3c3ccccc23)cc1`, the compound was called inactive.

Turning to `O=C(NCc1cccnc1)NC1(C(F)(F)F)Oc2ccc(Cl)cc2O1` (stereo not drawn), the outcome was inactive. Next, `COc1cccc(CNc2ccc3c(c2)CCC3)c1`: “inactive”; `COc1ccc(NC(=O)C2(C)Cc3c(-c4cccc(NC(C)=O)c4)ccnc3O2)cn1` (stereo not drawn): “inactive”. Consider `COc1ccc(CNC(=O)CN2C(=O)NC(c3ccccc3)(c3ccccc3)C2=O)cc1`, for which the compound was classed as inactive. As to `COc1ccc(S(=O)(=O)N2c3cc(Cl)ccc3Oc3nc4ccccc4nc32)cc1`, the compound was classed as inactive.

With `O=C(CN(C(=O)c1csnn1)c1ccc(F)cc1)NCc1ccc2c(c1)OCO2`, the outcome was inactive. Next, `COCCNCC(=O)Nc1nc(C)cs1`: “inactive”; `O=C(O)CCCCn1c(SCc2ccccc2Cl)nc2ccsc2c1=O`: “inactive”. As for `O=C(NC1CCCc2ccccc21)c1ccccc1Br` (stereo not drawn), the compound was classed as inactive. Next, `CCOC(=O)C1(Cc2cccc(OC)c2)CCN(CCO)CC1`: “inactive”; `CCCOc1ccc(C(O)(CCC)CCN2CCCCC2)cc1` (stereo not drawn): “inactive”.

In the case of `CC(=O)Nc1ccc(C2(c3ccc(NC(C)=O)cc3)NC(=O)c3ccccc32)cc1`, the call was inactive. With `O=S(=O)(Nc1nc2ccccc2nc1NCc1ccco1)c1ccc(Cl)cc1`, the outcome was inactive.

Regarding `CCC(C)NC(=O)Cn1c(=O)n(-c2ccccc2)c(=O)c2ccc(C(=O)NCc3ccco3)cc21` (stereo not drawn), the compound was called inactive. As to `CCC(=O)Nc1ccc(-c2nnc(SCc3ccc(C(=O)Nc4nccs4)cc3)n2CC)cc1`, the call was inactive.

`CN(C)c1ccc(/C=C/C(=O)c2ccc3c(c2)OCO3)cc1`: the result was inactive. In the case of `C=CCn1c(O)c(C2=c3ccccc3=NC2=O)s/c1=N/c1nccs1` it was “inactive”. Next, `CCN(CCCNC(=O)C1CCC(=O)N1Cc1ccc(C)cc1)c1cccc(C)c1` (stereo not drawn): “inactive”.

Regarding `C=CCNc1sc(C(=O)c2ccc(Br)s2)c(N)c1C#N`, the outcome was inactive. For the compound `CCN1CCN(c2cc(=O)n(-c3cc(Cl)ccc3C)c(=O)[nH]2)CC1`, the compound was classed as inactive. On to `COC(=O)c1cc(Cl)c(NC(=O)c2cc3ccccc3o2)cc1OC`, for which the result was inactive. `COc1ccc(-c2ccc3c(N)c(C(=O)c4ccc(OC)c(OC)c4)sc3n2)cc1`: the compound was classed as inactive.

`CCOC(=O)Nc1ccc(NCc2ccc(F)cc2)nc1N`: the compound was called inactive. In the case of `CCc1ccc(N2C(=O)/C(=C/c3cccs3)N(CC(=O)OC)C2=S)cc1` it was “inactive”; in that of `CCC(=O)N(CCC1(C(C)C)CCOC(C)(C)C1)Cc1ccco1` (stereo not drawn), “inactive”; in that of `CCOc1nc(N2CCCCC2)nc(-n2cc(-c3ccccc3)nn2)n1`, “inactive”. Regarding `Nc1nc(-c2ccc3ccccc3c2)cs1`, the call was inactive. Next, `CN1CCN(C(=S)c2ccc(OCC(=O)Nc3cccc(C(F)(F)F)c3)cc2)CC1`: “inactive”; `CCN(CC)C(=O)c1cccc(NC(=O)C2=COCCO2)c1`: “inactive”; `CCn1c(CC(=O)Nc2ccccc2)nnc1SCC(=O)Nc1nnc(C)s1`: “inactive”. Next, `COc1ccc2nc(N3C(=O)C(O)=C(C(=O)c4ccco4)C3c3ccccc3OC)sc2c1` (stereo not drawn): “inactive”; `COc1ccc(-c2coc3cc(O)ccc3c2=O)cc1`: “inactive”. Regarding `CC(=O)Nc1ccc(S(=O)(=O)N2c3ccccc3C(C)=CC2(C)C)cc1`, the compound was called inactive.
